Measurements from article PMC4336329 (PLoS ONE, 2015).
Hit rate of the full screen: of about 310,000 compounds, about 14,000 (4.5%) showed an effect of 50% or more. Effects have a minus sign here. Shown is part of a subset that was picked to be rich in strong results.

molecular target: human ether-à-go-go-related gene (hERG) potassium channel (human, UniProt Q12809); assay: primary screen, population patch clamp on CHO cells stably expressing hERG; higher = less effect of the substance
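Note: peak tail current of the secondary pulse compared with the same well before compound.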

human ether-à-go-go-related gene (hERG) potassium channel, sequence (Q12809 whole entry, looked up): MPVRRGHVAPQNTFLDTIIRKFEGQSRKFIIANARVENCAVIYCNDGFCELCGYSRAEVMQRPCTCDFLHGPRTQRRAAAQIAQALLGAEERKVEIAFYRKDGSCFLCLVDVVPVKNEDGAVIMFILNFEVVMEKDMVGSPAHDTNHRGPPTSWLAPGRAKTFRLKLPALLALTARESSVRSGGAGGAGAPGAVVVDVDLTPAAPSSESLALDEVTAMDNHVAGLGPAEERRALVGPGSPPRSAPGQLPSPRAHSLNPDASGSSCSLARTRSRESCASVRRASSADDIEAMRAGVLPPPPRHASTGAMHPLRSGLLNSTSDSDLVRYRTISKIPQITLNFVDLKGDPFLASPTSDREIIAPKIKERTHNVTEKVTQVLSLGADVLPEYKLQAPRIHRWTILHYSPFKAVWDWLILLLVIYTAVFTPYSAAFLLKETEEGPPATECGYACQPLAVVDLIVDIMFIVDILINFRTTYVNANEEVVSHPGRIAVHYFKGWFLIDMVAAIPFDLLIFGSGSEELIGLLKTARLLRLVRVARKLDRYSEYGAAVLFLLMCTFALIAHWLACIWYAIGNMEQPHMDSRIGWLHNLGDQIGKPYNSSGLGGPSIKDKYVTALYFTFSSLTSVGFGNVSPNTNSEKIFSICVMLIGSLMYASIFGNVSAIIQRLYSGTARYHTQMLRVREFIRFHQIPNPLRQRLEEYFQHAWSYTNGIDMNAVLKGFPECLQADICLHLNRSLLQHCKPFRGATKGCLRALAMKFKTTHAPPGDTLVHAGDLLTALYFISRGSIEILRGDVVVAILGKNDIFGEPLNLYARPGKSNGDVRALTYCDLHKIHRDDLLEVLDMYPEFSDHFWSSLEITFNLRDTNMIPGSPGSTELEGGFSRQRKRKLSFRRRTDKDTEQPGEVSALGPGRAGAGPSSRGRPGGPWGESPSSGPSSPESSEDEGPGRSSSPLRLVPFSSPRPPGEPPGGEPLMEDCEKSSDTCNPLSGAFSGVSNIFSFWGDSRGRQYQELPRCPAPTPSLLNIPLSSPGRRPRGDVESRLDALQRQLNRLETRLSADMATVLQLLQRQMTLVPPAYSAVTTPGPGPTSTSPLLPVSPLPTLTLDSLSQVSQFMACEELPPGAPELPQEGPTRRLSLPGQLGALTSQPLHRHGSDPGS

| Structure (SMILES) | hERG current change (%, negative = inhibition) at 10uM [%] |
| --- | --- |
| Cc1ccc2c(c1)NC(=O)C(CC(=O)NCCCN1CCc3ccccc3C1)O2 (centres unmarked) | -65.7 |
| FC(F)(F)c1cccc(-c2nc3nc(Cl)c(Cl)nc3[nH]2)c1 | 30.4 |
| CCc1ccc2[nH]c(C)c(CN3CCCCCC3)c(=O)c2c1 | -46.9 |
| Br.Cc1ccc(C(=O)C(c2ccccc2)N2Cc3ccccc3C2=N)cc1 (centres unmarked) | -60.3 |
| Cc1cc(C)n(-c2nc(SCC(=O)O)c3c4c(sc3n2)CCCC4)n1 | 6.68 |
| CCOc1ccc(C2Nc3ccccc3NC3=C2C(=O)CC(C)(C)C3)cc1OC (centres unmarked) | 15.6 |
| CCOc1ccc(NC(=O)c2c3c(nc4ccccc24)CCC3)cc1 | 8.95 |
| O=C(O)c1cc(OCc2ccccc2)cc(OCc2ccccc2)c1 | 10.8 |
| Cc1cc(C)n(C(=O)CNC(=O)C(c2ccccc2)c2ccccc2)n1 | -3 |
| CCn1c(SC)nnc1-c1sc2cc(Cl)ccc2c1Cl | -55.4 |
| COc1ccc2cc1Oc1ccc(cc1)C[C@H]1c3cc(c(OC)cc3CCN1C)Oc1c(OC)c(OC)cc3c1[C@@H](C2)N(C)CC3 | -57.4 |
| O=C(c1cc(F)c(F)cc1Cl)N1CCN(c2ccc([N+](=O)[O-])c3ncccc23)CC1 | -67.4 |
| CCOC(=O)Cc1nnc(NC(=O)CSc2ncc(-c3ccccc3)nn2)s1 | -58.7 |
| COc1ccc(-c2cn(Cc3ccc(C(N)=O)cc3)c(CCN)n2)cc1 | -13.9 |
| COc1ccc(N2CC(C(=O)NC3CC(C)(C)NC(C)(C)C3)CC2=O)cc1 (centres unmarked) | -2.68 |
| CC(C)c1ccc(NC2CCCN(C(=O)c3n[nH]c4c3CCC4)C2)cc1 (centres unmarked) | 5.38 |
| Cc1nc(-c2cccc(S(=O)(=O)N3CCCC(C)C3)c2)cs1 (centres unmarked) | -9.76 |
| Clc1ncc(CN2CCN(Cc3ccccc3)CC2)s1 | -4.52 |
| COc1ccccc1CN1CCN(Cc2ccc3ccccc3c2)CC1.O=C(O)C(=O)O | -36.7 |
| COc1ccccc1-c1coc2cc(O)cc(O)c2c1=O | 9.89 |
| O=S1(=O)N=C(N(Cc2cccs2)c2ccc(O)cc2)c2ccccc21 | -39.1 |
| COc1ccccc1OCCNC(=O)CSC(=S)N1CCCC1 | -4.17 |
| CC(=O)N1CCN(c2ccc(S(C)(=O)=O)cc2[N+](=O)[O-])CC1 | -12.7 |

| Structure (SMILES) | hERG current change (%, negative = inhibition) at 10uM [%] |
| --- | --- |
| COC(=O)[C@@]12CCCN1[C@H](c1ccc(-c3ccccc3)cc1)[C@H]1C(=O)N(C)C(=O)[C@H]12.O=C(O)C(F)(F)F | -14.2 |
| N#CC[C@H](c1ccccc1)N1CCN(Cc2ccccc2)CCC1=O | -1.88 |
| c1ccc(C2Nc3cccc4cccc(c34)N2)cc1 | 14 |
| CC(=O)N1N=C(c2ccc([N+](=O)[O-])cc2)CC1c1ccccc1Cl (centres unmarked) | -66 |
| O=C(NC1CCS(=O)(=O)C1)c1cccc(S(=O)(=O)N2CCCCCC2)c1 (centres unmarked) | 1.79 |
| O=C(Nc1ccc([N+](=O)[O-])cc1Cl)c1cc(Cl)ccc1O | 7.32 |
| Cc1ccc(NC(=O)C2CCCN(C(=O)c3ccc(Cl)cc3)C2)cc1C (centres unmarked) | -19.6 |
| CC(C)(C)C1CCC(=NOC(=O)c2ccc(F)cc2)CC1 (centres unmarked) | 15.7 |
| CCOC(=O)c1sc2nc(C)nc(NCc3ccc(Cl)cc3)c2c1C | -80.6 |
| Cc1c(C(=O)NCc2ccccc2CN2CCCC2)oc2c(F)cccc12 | -70.5 |
| CCOc1ccc2[nH]c3c(NCCC(C)C)ncnc3c2c1 | 7.2 |
| O=C(OCc1ccccc1F)c1ccc2c(c1)OCCO2 | 7.26 |
| CCOC(=O)C1CCN(Cc2nc3ccc([N+](=O)[O-])cc3c(=O)n2-c2ccc(OC)cc2OC)CC1 | -53.8 |
| CCCn1c(=O)c2sccc2n2c(CCCC(=O)NCc3cccnc3)nnc12 | 19.2 |
| CCCCOC(=O)c1ccc(NC(=O)CSCc2n[nH]c(=O)[nH]2)cc1 | 1.91 |
| Cc1cc2c(cc1S(=O)(=O)Nc1c(C)cccc1C)n(C)c(=O)c(=O)n2C | -0.831 |
| O=C(c1ccccc1)c1ccc2c(c1)OCCOCCOCCO2 | -3.96 |
| CCN(CC)CCNC(=O)Cn1cnc2sc(C)c(S(=O)(=O)N3CC(C)CC(C)C3)c2c1=O (centres unmarked) | 24.8 |
| O=C(O)c1ccc(N2C(=O)CC(N3CCC(c4nc5ccccc5[nH]4)CC3)C2=O)cc1 (centres unmarked) | 4.95 |
| Cn1c(=O)n(C)c2cc([N+](=O)[O-])c(N3CCN(C(=O)c4cccc(F)c4)CC3)cc21 | -32.7 |
| CC(C)(C)C1=C(C#N)C(c2cccnc2)C(C#N)=C(N)O1 (centres unmarked) | 4.42 |
| NC(=O)CC(NC(=O)c1ccccc1)c1ccc(NC2CCCC2)c([N+](=O)[O-])c1 (centres unmarked) | 5.39 |
| Cn1cc(CN2CCCC(C(=O)c3cccs3)C2)c(-c2cccc(Cl)c2)n1 (centres unmarked) | -39.2 |

| Structure (SMILES) | hERG current change (%, negative = inhibition) at 10uM [%] |
| --- | --- |
| CCN(CC)CC(O)COC(c1ccccc1)c1ccccc1 (centres unmarked) | -57.8 |
| Cc1ccc(C)c(S(=O)(=O)N2CCCC2CNC(=O)C(=O)NCc2ccco2)c1 (centres unmarked) | -54.2 |
| COc1ccc(C(=O)CN2CCN(c3ncccn3)CC2)cc1.O=C(O)C(=O)O | 5.13 |
| COc1ccc(-c2noc(C3CCCN(C(=O)c4cccs4)C3)n2)cc1 (centres unmarked) | -21.1 |
| COc1ccc(Oc2coc3cc(OC(=O)N4CCOCC4)ccc3c2=O)cc1 | -25.3 |
| CN(C(=O)CSc1nc2ccc(Br)cc2c(=O)n1Cc1ccco1)C1CCS(=O)(=O)C1 (centres unmarked) | -79.6 |
| CC(=O)c1ccc(NC(=O)/C(=C\c2cccs2)NC(=O)c2ccco2)cc1 | 17.9 |
| Cc1cccc(NC(=O)c2ccccc2NC(=O)c2ccccc2)n1 | -0.693 |
| Cc1ccc(S(=O)(=O)N(C)CC(=O)OCC(=O)NCCN2C(=O)CSC2=O)cc1 | -9.67 |
| COc1ccccc1C(=O)NCCNc1nc2cc(C)cc(C)c2cc1C#N | 13.3 |
| CN(CC(=O)NC1CC(C)(C)NC(C)(C)C1)S(=O)(=O)c1ccc(Br)cc1 | -2.22 |
| CC(C)c1c(O)nc(SCc2ccccc2)[nH]c1=O | 11.5 |
| Cc1ccc(-n2cnnn2)cc1Cl | -18.8 |
| COc1ccc(-c2cnc(SCCNC(=O)c3ccc4c(c3)OCO4)[nH]2)cc1 | -5.44 |
| CCCCCCNC(=O)c1c(O)c2ccccc2[nH]c1=O | 19.9 |
| O=C(COc1ccccc1)Nc1nccs1 | -13.5 |
| CCCCCCCn1c(=N)n(CC(O)c2ccco2)c2ccccc21.Cl (centres unmarked) | -86.9 |
| Cc1ccc(CN2CCC(n3nccc3NC(=O)CCOc3ccccc3)CC2)o1 | -20.7 |
| COc1cc(C(=O)OC2C[C@H]3CC[C@@H](C2)N3C)ccc1O (some centres unmarked) | -7 |
| COC(=O)/C(=C\C=C\c1ccccc1)NC(=O)c1ccccc1 | 8.85 |
| Cc1cc(=O)n2c3ccccc3n(CC(O)CN3CCN(CCO)CC3)c2c1C#N (centres unmarked) | -16 |
| CC/C(=N\N=C1\SC(C)C(=O)N1Cc1ccco1)c1ccccc1 (centres unmarked) | 4.18 |
| COC(C(=O)Nc1ccnn1C1CCN(Cc2nccs2)CC1)c1ccccc1 (centres unmarked) | 0.847 |

| Structure (SMILES) | hERG current change (%, negative = inhibition) at 10uM [%] |
| --- | --- |
| CC(=O)NC1=C(Nc2ccc(N(C)C)cc2)C(=O)c2ccccc2C1=O | -9.79 |
| Cc1cc(NC(=O)c2sc(Nc3ccc(F)cc3)nc2N)no1 | 20 |
| COc1cc(C(=O)OCC(=O)N2CC(C)OC(C)C2)cc(OC)c1OC (centres unmarked) | 33 |
| O=C(N/N=C/c1cccnc1)c1ccccc1OCc1ccc(Br)cc1 | -52.6 |
| O=S(=O)(Nc1cccc2c1CCCC2)c1ccc(Cl)cc1 | -9.87 |
| O=C(C1=C[C@H](c2coc3ccccc3c2=O)C[C@H](OCc2ccc(CO)cc2)O1)N1CCN(Cc2ccccc2)CC1 | -61.7 |
| CCOC(=O)c1cc(-c2ccc(OC)cc2)nn1-c1ccc(C(=O)O)cc1 | 16.3 |
| O=C(/C=C\c1ccc(-c2cccc([N+](=O)[O-])c2)o1)N1CCOCC1 | -10.2 |
| O=C(CCOc1ccccc1)Nc1ccnn1C1CCN(Cc2ccc(F)cc2)CC1 | -59.1 |
| O=C(NCCc1ccco1)C(=O)NCC1CCCN1S(=O)(=O)c1ccccc1 (centres unmarked) | -33.5 |
| C=CCc1cc(OC)ccc1OCC(O)CN1CCN(c2ccc(OC)cc2)CC1 (centres unmarked) | -59.7 |
| O=C(NN1CCOCC1)c1cc(-c2ccccc2)nc2ccccc12 | -8.03 |
| Cc1cc(Cl)ccc1NC(=O)CSc1nnc(Cc2cccs2)n1Cc1ccco1 | -45.3 |
| COC(=O)c1ccc(NC(=O)CN2CCN(c3ccc(Cl)cc3)CC2)cc1 | 11.9 |
| COc1ccc(C2CC(c3ccccc3)=NN2S(=O)(=O)c2ccccc2)cc1 (centres unmarked) | 14.8 |
| CCn1c(SCC(=O)Nc2ccc(C)cc2)nc2nc3c(cc2c1=O)CCCC3 | -43.6 |
| COc1ccc(C(=O)N2CCN(C)C(=O)[C@@H]2C)cc1OC1CCN(C(C)=O)CC1 | 12.6 |
| N#Cc1c(NC(=O)CSc2ncccn2)oc(-c2ccccc2)c1-c1ccccc1 | 25.2 |
| COc1ccccc1C(=O)NCC1(c2ccccc2)CCCC1 | 1.65 |
| O=C(CCCc1nc2ccccc2s1)N1CCN(c2ccccc2F)CC1 | -31.3 |
| CN1CCNC(=O)C1CC(=O)NCCC1=CCCCC1 (centres unmarked) | 18.2 |
| Cc1c(C(=O)NCc2ccc(S(N)(=O)=O)cc2)oc2ccc(Cl)cc12 | 10 |
| CCOC(=O)C1CCN(c2c(NCc3ccc(C(=O)N(C)Cc4ccccc4)cc3)c(=O)c2=O)CC1 | -65.2 |
